The values that follow come from PubChem BioAssay (EPA / NIEHS).

Records with an inconclusive call do not appear. Calls of active or inactive are those of the source. How the source made its calls, unless noted: active means hit-call score of the fitted dose curve at least 0.9, where 1 is the maximum; inconclusive means response in the unintended direction; inactive means score below 0.9.

The nature of experiment [1]: CEETOX_H295R_MTT_cell_viability: Viability Assessment in the CeeTox HT-H295R MTT Assay (AID 2283718; active means hit-call score of the fitted dose curve at least 0.9, where 1 is the maximum; inactive means score below 0.9;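 on AC50: curve fitted both ways so AC50 may mark viability loss or gain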). In short, it runs like this:
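Human H295R adrenal cells, prestimulated 48 h with 10 uM forskolin, were exposed 48 h to chemicals in 0.1% DMSO. Viability was measured in the same wells by MTT (0.5 mg/ml, 4 h, 37 C), absorbance 570/650 nm, as percent of controls.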

Experiment [2] is described as follows: Tanguay_ZF_120hpf_ActivityScore_legacy: (Legacy) Oregon State University Tanguay Lab 120 Hour Post-fertilization zebrafish Assay Score for Activity (AID 2283742).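 On AC50: dechorionated Tropical 5D wild-type zebrafish embryos held singly per well; static exposure from 6 hpf until 120 hpf at 28 °C.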 A digest of the protocol:
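Dechorionated Tropical 5D embryos, one per well from 6 hpf, statically exposed to 120 hpf at 28 °C in 0.64% DMSO. Mortality and malformations scored binary by brightfield microscopy; activity score combines 18 endpoints, fitted positively versus DMSO.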

Experiment [3] can be described thus: ACEA_AR_agonist_AUC_viability: ACEA Biosciences xCELLigence Real-Time Cell Analysis on Androgen Receptor Agonism for Viability (AID 2283775).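 On AC50: viability read 80 hours after compound addition.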 A digest of the protocol: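 Read-out is area under the impedance curve at 80 h post-dose in 22Rv1 cells, with DMSO as baseline and signal loss taken as reduced viability. Compounds ran in duplicate from 100 uM final.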

Experiment [4] is described as follows: STM_H9_CystineISnorm_perc: Stemina devTOX quickPredict H9 human embryonic stem cell (hESC)-based Assay for Cystine (CYSS) Metabolite Biomarker, Normalized (AID 2283713; active means hit-call score of the fitted dose curve at least 0.9, where 1 is the maximum; inactive means score below 0.9). A digest of the protocol:
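Secreted cystine was measured by UPLC-HRMS in H9 hESC medium after 72h compound exposure with 24-hourly replenishment. Values are standard-normalized areas relative to 0.1% DMSO.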

The nature of experiment [5]: STM_H9_OrnCyssISnorm_ratio: Stemina devTOX quickPredict H9 human embryonic stem cell (hESC)-based Assay for Ornithine (ORN):Cystine (CYSS) Ratio (AID 2283714). A digest of the protocol:
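Undifferentiated H9 hESCs exposed 72 h, media and compound replaced every 24 h; final 24-h conditioned media deproteinized and analysed by UPLC-HRMS against C13 spike-ins. Value is the internal-standard-normalized ORN/CYSS ratio versus 0.1% DMSO.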

Experiment [6] has as its system Thyroperoxidase (TPO), gene 445522. The experiment can be described thus: CCTE_Simmons_GUA_TPO: CCTE's Guaiacol Assay for Thyroperoxidase (TPO) Inhibition, Simmons Lab (AID 2283750). In short, it runs like this: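 Porcine thyroid microsomes (25 ug) in 200mM potassium phosphate, preincubated 30 s at 37C with compound (8 concentrations, 5 nM–87.5 uM) and 35mM guaiacol; 1mM H2O2 starts reaction. Absorbance change at 450nm over first 80 s; loss of signal versus DMSO, three replicates.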

In experiment [7] the target is Luciferin 4-monooxygenase (Photinus pyralis) (UniProt P08659). The experiment can be described thus: CCTE_Simmons_QuantiLum_inhib_2: CCTE's Firefly Luciferase Inhibition Assay, Simmons Lab (AID 2283767).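 On AC50: potency for inhibitors that lower luciferase luminescence relative to DMSO.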 In short, it runs like this: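 Counter-screen for nonspecific enzyme inhibition: purified firefly luciferase incubated 30 min at 37C with chemicals up to 87.5 uM final, then luminescence measured after luciferin/dATP injection; activity fitted against DMSO baseline.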

Experiment [8] can be described thus: ArunA_CellTiter_hNC: Viability Assessment in the ArunA Biomedical's Oris Neural Crest (hNC) Cell Migration Assay (AID 2283752). In short, it runs like this:
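Viability of embryonic neural crest stem cells from the H9 line is scored 72 h after dosing, with DMSO as negative control and baseline. A drop in CellTiter Aqueous One signal indicates cytotoxicity.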

Experiment [9] can be described thus: ArunA_Migration_hNP: ArunA Biomedical's Oris Neuroprogenitor (hNP) Cell Migration Assay (AID 2283754). In short, it runs like this:
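Human H9-derived hNP1 neuroprogenitors on Matrigel with LIF/bFGF, plated around seeding stoppers for 16 h at 37C; stoppers removed at start of 72 h chemical exposure. Calcein-AM staining, fluorescence 494/517 nm in detection zone; loss-of-signal vs DMSO; cytochalasin D control.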

Experiment [10] can be described thus: ArunA_Migration_hNC: ArunA Biomedical's Oris Neural Crest (hNC) Cell Migration Assay (AID 2283755). A digest of the protocol: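 Human H9-derived neural crest stem cells, 60,000/well on Matrigel, 16 h at 37C, then 72 h chemical exposure after seeding-stopper removal. Migration into detection zone read as calcein-AM fluorescence (ex494/em517), relative to DMSO.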

Experiment [11] can be described thus: ArunA_NOG_NucleusCount: ArunA Biomedical's Neurite Outgrowth (NOG) Assay for Nucleus Count (AID 2283756). A digest of the protocol:
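Human H9-derived differentiated neurons were exposed for 48 h right after seeding. Hoechst-stained nuclei gated by size and intensity were counted by automated high-content imaging as viable neurons. Loss of signal vs DMSO.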

Experiment [12] in a line: ArunA_NOG_NeuritesPerNeuron: ArunA Biomedical's Neurite Outgrowth (NOG) Assay for Neurites Per Neuron (AID 2283758). A digest of the protocol:
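Differentiated human H9-derived neurons exposed to chemicals for 48 h from seeding, then stained with Hoechst and βIII-tubulin/DyLight 488. Automated imaging counted neurites (processes >10 um) per valid neuron; loss of signal versus DMSO scored.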

Experiment [13] is described as follows: ArunA_NOG_BranchPointsPerNeurite: ArunA Biomedical's Neurite Outgrowth (NOG) Assay for Branch Points Per Neurite (AID 2283759). In short, it runs like this:
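Automated image analysis traced neurites (processes >10 um) from valid cell bodies after Hoechst and βIII-tubulin staining. hNN cells from H9 embryonic stem cells, 48 h exposure. Fitted bidirectionally against DMSO.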

The nature of experiment [14]: ArunA_CellTiter_hNP: Viability Assessment in the ArunA Biomedical's Oris Neural Crest (hNC) Cell Migration Assay (AID 2283753). In short, it runs like this: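 H9-derived hNP1 neuroprogenitors, 60,000/well on Matrigel, cultured 16 h, then 72 h chemical exposure in test medium. Cell titer via CellTiter Aqueous One; positive-direction fit vs DMSO.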
For experiment [15], the system named is chicken Androgen Receptor (AR), gene 422165. The experiment in a line: ATG_chAR_XSP1: Attagene TRANS-FACTORIAL Multi-Species (XSP1) HepG2 Assay for chicken Androgen Receptor (AR) (AID 2283768). In short, it runs like this: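 HepG2 cells transiently transfected with multiplexed GAL4-UAS reporter units expressing chimeric chicken AR-Gal4; 3 nM 6-alpha-fluorotestosterone for partial AR stimulation; 24 h after dosing, reporter mRNA by RT-PCR and capillary electrophoresis, gain-of-signal versus DMSO.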

In experiment [16] the test system is zebrafish Androgen Receptor (AR), gene 100005148. The experiment can be described thus: ATG_zfAR_XSP1: Attagene TRANS-FACTORIAL Multi-Species (XSP1) HepG2 Assay for zebrafish Androgen Receptor (AR) (AID 2283771). A digest of the protocol:
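HepG2 cells were transiently transfected with a zebrafish AR-GAL4 reporter system and partially stimulated with 3 nM 6-alpha-fluorotestosterone. Reporter mRNA was measured after 24 h dosing by RT-PCR with capillary electrophoresis, and gain-of-signal was fitted relative to DMSO.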

The target of experiment [17] is zebrafish Estrogen Receptor (ESR1), esr1 (gene 259252) (UniProt P57717). The experiment in a line: ATG_zfER1_XSP1: Attagene TRANS-FACTORIAL Multi-Species (XSP1) HepG2 Assay for zebrafish Estrogen Receptor (ESR1) (AID 2283772). In short, it runs like this: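 HepG2 cells were transiently transfected with multiplexed GAL4-UAS reporter units driven by chimeric NR-GAL4 proteins, dosed for 24 h with 3 nM 6-alpha-fluorotestosterone present, and reporter mRNA quantified by RT-PCR and capillary electrophoresis versus DMSO.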

For experiment [18], the system named is zebrafish Estrogen Receptor (ESR2B), gene 317733. The experiment can be described thus: ATG_zfER2b_XSP1: Attagene TRANS-FACTORIAL Multi-Species (XSP1) HepG2 Assay for zebrafish Estrogen Receptor (ESR2B) (AID 2283773). In short, it runs like this: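 HepG2 cells transiently transfected with GAL4-UAS reporter units for chimeric zebrafish ER2b-Gal4, with 3 nM 6-alpha-fluorotestosterone present; reporter mRNA measured 24 h after dosing by RT-PCR and capillary electrophoresis, gain versus DMSO.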

In experiment [19] the test system is frog Estrogen Receptor (ESR2), gene 100174814. The experiment in a line: ATG_frER2_XSP1: Attagene TRANS-FACTORIAL Multi-Species (XSP1) HepG2 Assay for frog Estrogen Receptor (ESR2) (AID 2283774). In short, it runs like this: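 HepG2 cells transiently transfected with GAL4-UAS reporter units expressing chimeric frog ER-Gal4; 3 nM 6-alpha-fluorotestosterone present. After 24 h dosing, reporter mRNA quantified by RT-PCR and capillary electrophoresis; gain-of-signal fitted relative to DMSO.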

Sequence of Luciferin 4-monooxygenase (Photinus pyralis) (P08659 whole entry, looked up): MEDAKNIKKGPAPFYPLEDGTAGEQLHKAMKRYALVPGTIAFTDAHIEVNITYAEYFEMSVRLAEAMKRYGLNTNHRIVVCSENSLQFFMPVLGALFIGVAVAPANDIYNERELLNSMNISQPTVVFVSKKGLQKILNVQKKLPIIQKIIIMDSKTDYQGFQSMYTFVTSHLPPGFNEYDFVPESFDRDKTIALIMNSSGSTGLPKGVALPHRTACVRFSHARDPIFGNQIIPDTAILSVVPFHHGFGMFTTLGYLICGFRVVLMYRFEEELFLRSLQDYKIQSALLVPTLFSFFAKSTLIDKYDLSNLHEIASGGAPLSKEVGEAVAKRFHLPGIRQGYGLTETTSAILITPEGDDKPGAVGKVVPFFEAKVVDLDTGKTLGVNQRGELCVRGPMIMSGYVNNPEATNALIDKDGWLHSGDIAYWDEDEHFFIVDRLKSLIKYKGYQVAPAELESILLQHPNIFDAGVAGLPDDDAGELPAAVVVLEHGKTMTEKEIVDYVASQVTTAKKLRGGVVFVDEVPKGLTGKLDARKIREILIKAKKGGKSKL
Sequence of zebrafish Estrogen Receptor (ESR1), esr1 (gene 259252) (P57717 whole entry, looked up, the tested form may be a part): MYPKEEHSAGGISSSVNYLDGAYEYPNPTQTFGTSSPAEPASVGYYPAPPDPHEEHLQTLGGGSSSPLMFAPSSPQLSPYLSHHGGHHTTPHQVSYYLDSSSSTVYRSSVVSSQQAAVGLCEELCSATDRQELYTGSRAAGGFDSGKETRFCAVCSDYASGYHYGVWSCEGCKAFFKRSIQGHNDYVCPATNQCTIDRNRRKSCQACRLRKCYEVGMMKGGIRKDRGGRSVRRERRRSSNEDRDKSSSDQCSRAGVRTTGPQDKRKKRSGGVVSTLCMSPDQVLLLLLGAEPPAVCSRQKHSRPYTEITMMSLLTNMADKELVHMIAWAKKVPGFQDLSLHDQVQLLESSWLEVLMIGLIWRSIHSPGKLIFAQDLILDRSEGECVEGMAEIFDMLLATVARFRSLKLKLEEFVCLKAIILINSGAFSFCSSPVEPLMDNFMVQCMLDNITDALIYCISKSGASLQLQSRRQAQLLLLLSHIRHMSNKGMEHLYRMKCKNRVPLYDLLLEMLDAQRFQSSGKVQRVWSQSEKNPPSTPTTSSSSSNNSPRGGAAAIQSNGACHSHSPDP

As to `CCNc1nc(Cl)nc(NC(C)(C)C)n1`, the compound was called inactive in experiment [1], in experiment [2] and in [3].
In the case of `COP(N)(=S)OC`, the compound was called inactive in experiment [1].
On the same count and under the same terms, as for `CC(C)Nc1ccc(Nc2ccccc2)cc1`, the entry is “inactive”.
For orientation: AC50 means the concentration at which the activity in the assay is half-maximal. With `c1ccc2c(c1)Nc1ccccc1S2`, the result in [4], in experiment [5], in experiment [1], in experiment [2], in [7] and in experiment [3] was inactive. Moreover, the AC50 in [6] was 100 µM (active).
For `N#Cc1c(-c2ccc(Cl)cc2)[nH]c(C(F)(F)F)c1Br`, the half-maximal activity concentration (AC50) in [1] was 0.289 µM (active).
As for `CO/N=C(/C(=O)OC)c1ccccc1COc1ccccc1C`, in experiment [1], the AC50 was 5.04 µM (active). For the same compound, in experiment [3], the call was inactive.
Turning to `Nc1ccc([N+](=O)[O-])cc1Cl`, the outcome in experiment [1] was inactive.
On to `CCC(C)(C)c1ccc(O)cc1`, for which the outcome in [4], in experiment [1] and in experiment [7] was inactive. Further, the values for the AC50 in experiment [5], in [2] and in [3] were 40.1 µM (active), 21.3 µM (active) and 67 µM (active), respectively.
As to `CCOP(=S)(NC(C)C)Oc1ccccc1C(=O)OC(C)C` (stereo unspecified), the compound was classed as inactive in [1].
As for `O=S(=O)(c1ccc(O)cc1)c1ccc(O)cc1`, the compound was called inactive in [1], in experiment [7] and in experiment [3].
As to `CC(=O)c1ccc(-c2ccccc2)cc1`, the call in experiment [1] was inactive.
`CCOP(=S)(OCC)SCn1nnc2ccccc2c1=O`: in experiment [1], the compound was called inactive.
Take `O=[N+]([O-])c1ccccc1`: the result in [4], in experiment [2] and in [3] was inactive.
In the case of `Nc1ccc(Cl)cc1`, the call in experiment [1], in experiment [2] and in [7] was inactive. For the same compound, the AC50 in experiment [3] was 5.62 µM (active).
With `Oc1ccc(I)cc1`, the call in [1] was inactive.
Turning to `CCC1(c2ccccc2)C(=O)N=C(O)NC1=O` (stereo unspecified), the outcome in experiment [4], in experiment [5], in [2], in experiment [7] and in experiment [3] was inactive.
Take `COCCOCCO`: the outcome in experiment [4], in experiment [5] and in experiment [2] was inactive.
Turning to `CCCCc1ccc(O)cc1`, the result in experiment [1], in experiment [7] and in experiment [3] was inactive.
In the case of `CCOP(=S)(Oc1ccc([N+](=O)[O-])cc1)c1ccccc1` (stereo unspecified), the compound was classed as inactive in experiment [1], in [2] and in experiment [7]. For the same compound, the AC50 in [3] is 50 µM (active).
With `Cc1ccc(N)cc1N`, the result in [4], in experiment [1], in experiment [8], in experiment [9], in experiment [11] and in [12] was inactive. Further, in experiment [13], the compound was classed as inactive. The AC50 in [5] is 65.8 µM (active); in experiment [2], 0.00921 µM (active); in experiment [10], 55.6 µM (active); in experiment [7] it was 21.6 µM (active).
As for `O=P(Oc1ccccc1)(Oc1ccccc1)Oc1ccccc1`, the result in [4], in experiment [1], in experiment [2], in experiment [8], in experiment [14] and in experiment [9] was inactive. For the same compound, the compound was classed as inactive in [11], in experiment [15], in [16] and in experiment [17]. Moreover, the AC50 in [18] is 5.84 µM (active); in [19], 2.77 µM (active).
As for `O=S1(=O)OCC2C(CO1)C1(Cl)C(Cl)=C(Cl)C2(Cl)C1(Cl)Cl` (stereo unspecified), the compound was classed as inactive in experiment [1]. The AC50 in experiment [7] is 31.9 µM (active).
`Nc1cc2c3c(c1)C(c1ccccc1)=N[C@@H](NC(=O)c1cccnc1)C(=O)N3CC2`: the compound was called inactive in [1], in experiment [2], in experiment [6], in experiment [7] and in experiment [3].
As for `O=C(O)C(Cl)Cl`, the outcome in experiment [4], in experiment [5], in experiment [2] and in experiment [3] was inactive.
On to `ClC(Cl)=C(c1ccc(Cl)cc1)c1ccccc1Cl`, for which the compound was called inactive in [1].
With `Cc1cccc(N)c1`, the compound was called inactive in [1], in experiment [2], in experiment [7] and in experiment [3]. In addition, the AC50 in experiment [6] was 8.25 µM (active).
